Many of the other results were omitted from the sample, so hits are more common in it than they were.
Sm TGR inh: inhibitors of Schistosoma mansoni thioredoxin glutathione reductase; Q962Y6; purified TGR, DTNB reduction, TNB absorbance 405 nm; Potency, µM (doses to about 114 µM), most hits filed as inhibitors; actives 3% (n = 360,000); AID 485364; note: nearly all actives have a fitted effect of over 60% in size
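Kinetic colorimetric format: TGR-catalysed, NADPH-driven DTNB reduction monitored via TNB absorbance. Enzyme dispensed at 20 nM; compound exposure 15 min at room temperature before reaction start.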
Giardia FBPA inh: blocks Giardia fructose-bisphosphate aldolase activity; purified Giardia FBPA; actives 0.71% (n = 290,000); A8B2U2; Potency, µM (highest dose often 59.6 µM), most hits filed as inhibitors; AID 2451; note: nearly all actives have a fitted effect of over 55% in size
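Giardia FBPA (40 nM reagent) was preincubated 10 min at RT with compound (up to 57.5 uM final), then substrate plus GAPDH/TPI/NAD/arsenate coupling system with diaphorase/resazurin was added; resorufin fluorescence (525/598 nm) was read after 20 min.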
TbPYK inhibitor: inhibitors of Trypanosoma brucei pyruvate kinase; AID 624173; actives 0.12% (n = 410,000); Potency, µM (series often up to 76.8 µM), actives largely listed as inhibitors; TbPYK enzyme, Kinase-Glo Plus ATP luminescence, 45 min; note: nearly all actives have a fitted effect of over 50% in size
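Quantitative HTS: titrated library compounds versus trypanosomal pyruvate kinase in TEA buffer (pH 7.2) containing KCl, MgCl2, BSA and Tween-20. Reactions were initiated with ADP, 130 uM final. Kinase-Glo Plus luminescence was read after 45 min at RT.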
Shiga inhibitor: inhibitors of Shiga toxin in Vero cells | inhibition, % at 38.7 µM | AID 2315 | actives 9.2% (n = 290,000) | Vero cells, Shiga toxin protein synthesis inhibition reporter; in the data active = inhibition mostly above about 28%, no sharp cut-off; inactive = mostly below about 43%
CHX counter: counter-screen for Shiga toxin inhibitors: cycloheximide protein synthesis inhibition; cell reporter, cycloheximide protein synthesis inhibition counterscreen; max response, %; actives 12% (n = 300,000); AID 2314; in the data active = max response mostly above about 13%, no sharp cut-off; inactive = mostly below about 14%; note: read at 38.3 µM for the half of the compounds with a filed dose
LmPK inhibitor: inhibitors of Leishmania mexicana pyruvate kinase | actives 0.37% (n = 290,000) | Potency, µM (doses to about 57.5 µM), hits mostly inhibitors | AID 1721 | purified LmPK, Kinase-Glo ATP luminescence, 1 h
Target sequence (Q27686 whole entry, looked up): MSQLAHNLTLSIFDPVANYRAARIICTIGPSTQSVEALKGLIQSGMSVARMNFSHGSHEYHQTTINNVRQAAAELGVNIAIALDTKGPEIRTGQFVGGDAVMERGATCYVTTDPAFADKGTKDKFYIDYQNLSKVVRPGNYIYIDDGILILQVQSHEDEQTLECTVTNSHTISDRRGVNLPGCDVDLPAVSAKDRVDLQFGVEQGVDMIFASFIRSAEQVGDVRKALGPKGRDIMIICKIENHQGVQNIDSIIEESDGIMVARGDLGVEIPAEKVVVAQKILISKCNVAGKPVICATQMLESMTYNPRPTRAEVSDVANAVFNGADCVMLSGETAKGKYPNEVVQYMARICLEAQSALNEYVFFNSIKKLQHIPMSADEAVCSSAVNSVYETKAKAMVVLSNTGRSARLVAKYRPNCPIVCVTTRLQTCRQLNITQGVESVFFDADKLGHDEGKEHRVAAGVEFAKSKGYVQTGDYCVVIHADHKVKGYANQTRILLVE
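qHTS format; LmPK 0.1 nM; substrates PEP 0.5 mM and ADP 0.1 mM. One-hour room-temperature incubation, then coupled luciferase luminescence; 0.5 nM enzyme wells mark activation.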
Large screens that a line does not name were inactive. Unless noted, calls come from the whole dose curve; as a rule, active = well fitted curve in the direction sought with a large enough effect; inconclusive = small, poorly fitted or top-dose-only effect, or another doubt; inactive = no such curve, though single readings can be large; an effect the other way counts as inactive or inconclusive.

C/C(CC(=O)Nc1ccccn1)=N\NC(=O)c1ccc(C)cc1	CHX counter 18
CN(C(=O)c1ccco1)c1nc2c(s1)CCCC2	Shiga inhibitor 42, CHX counter 31, LmPK inhibitor 25µM
COc1cccc(Nc2nc(-c3ccc4c(c3)OCCO4)cs2)c1	Shiga inhibitor 103.3, CHX counter 53.4
CCNC(=O)NC(=O)CSc1ccc(S(=O)(=O)N2CCOCC2)cn1	none (no result: Sm TGR inh, Giardia FBPA inh, Shiga inhibitor, CHX counter, LmPK inhibitor)
CC[C@H](C)[C@H](NC(=O)[C@H](CC(=O)O)NC(=O)[C@H](CC(C)C)NC(=O)[C@H](Cc1cnc[nH]1)NC(=O)[C@H](C)NC(=O)[C@H](Cc1ccccc1)NC(=O)[C@H](Cc1ccc(O)cc1)NC(=O)[C@@H](NC(=O)[C@H](C)NC(=O)[C@H](CCC(=O)O)NC(=O)[C@H](CCC(=O)O)NC(=O)[C@H](CC(=O)O)NC(=O)CCC(=O)O)C(C)C)C(=O)N[C@H](C(=O)N[C@@H](Cc1c[nH]c2ccccc12)C(=O)O)[C@@H](C)CC	none (no result: Sm TGR inh, TbPYK inhibitor, LmPK inhibitor)
O=c1cc(-c2ccco2)oc2ccc(Cl)cc12	none
COc1ccc(C(=O)CC2SC(N)=NC2=O)cc1 (stereo unspecified)	none
O=C(COc1ccccc1)NCCn1ccc2ccccc21	none
Cc1ccc(C2Nc3cccc4cccc(c34)N2)s1	Sm TGR inh 18µM, Giardia FBPA inh inconclusive
CCCOC(=O)Nc1cc(OC)ccc1[N+](=O)[O-]	CHX counter 24.6
O=C(CC1SC(N2CCOCC2)=NC1=O)Nc1ccccc1Cl (stereo unspecified)	Sm TGR inh 44.7µM (no result: Giardia FBPA inh, Shiga inhibitor, CHX counter, LmPK inhibitor)
Cc1ccc(Nc2cc(-n3cccn3)ncn2)c(C)c1	CHX counter 28
O=C1COc2ccc(-c3csc(NCC4CCCO4)n3)cc2N1 (stereo unspecified)	none
Cc1nc(Nc2nc3ccccc3o2)nc(C)c1C	TbPYK inhibitor inconclusive, LmPK inhibitor 18µM
CC1CCN(S(=O)(=O)c2ccc3c(c2)N(CC(=O)NCCc2ccc(Cl)cc2)C(=O)CO3)CC1	none (no result: Giardia FBPA inh, Shiga inhibitor, CHX counter, LmPK inhibitor)
O=C(NC(=S)Nc1ccc(Cl)c(C(=O)O)c1)c1ccco1	Sm TGR inh 45µM, Giardia FBPA inh inconclusive
CN(C)c1ccc(/C=C(\C#N)C(=O)NCc2ccco2)cc1	Shiga inhibitor 85, CHX counter 50 (no result: TbPYK inhibitor)
Nc1nc(Nc2ccccc2)nc2ccccc12	LmPK inhibitor 16µM
CCC(=O)N1CCc2cc(CNS(=O)(=O)c3c(C)cc(C)cc3C)ccc21	none (no result: Giardia FBPA inh, Shiga inhibitor, CHX counter, LmPK inhibitor)
O=C(/C=C/c1cccs1)NCc1ccccc1	CHX counter 35
COC(=O)N/N=C/c1ccc(-c2ccc(Cl)cc2Cl)o1	CHX counter 11
O=C(CSc1nc2ccccc2o1)N/N=C/c1ccco1	Shiga inhibitor 50, CHX counter 21
CCOC(=O)C1=C(c2ccccc2)OC(N)=C(C#N)C1c1cccs1 (stereo unspecified)	Sm TGR inh 45µM
CCCc1c(C)c2cccc(C)c2[nH]c1=O	none
O=C(NCc1ccco1)c1ccc(S(=O)(=O)c2cccc(S(=O)(=O)N3CCOCC3)c2)cc1	Sm TGR inh 50.1µM
Cc1ccc(-c2nc(NCc3ccco3)n(C(=O)c3ccco3)n2)cc1	Shiga inhibitor 122, CHX counter 42
CN(C)C(=O)CSc1nc2ccccc2c(=O)[nH]1	none
Cc1ccc(N=Nc2cc(C)ccc2O)c(C)c1	Shiga inhibitor 77, CHX counter 36
COc1ccc(/C=N/NC(=O)c2ccc(Br)o2)cc1Cn1cc([N+](=O)[O-])cn1	Shiga inhibitor 77, CHX counter 39
CN1C[C@H]2CON(C)[C@H]2C[C@H]1c1cccc(N2CCOCC2)c1	none (no result: Sm TGR inh, Giardia FBPA inh, Shiga inhibitor, CHX counter, LmPK inhibitor)
COc1ccccc1C(=O)NCCC(=O)Nc1cccc(C)n1	CHX counter 22.5 (no result: Giardia FBPA inh)
Cc1ccc(C2(C)NC(=O)N(CC(=O)NNC(=O)c3cc(C)oc3C)C2=O)cc1 (stereo unspecified)	none (no result: Giardia FBPA inh, Shiga inhibitor, CHX counter, LmPK inhibitor)
Cc1cc(OCC(=O)OCC(=O)NC2CCS(=O)(=O)C2)ccc1Cl (stereo unspecified)	none (no result: Sm TGR inh, Giardia FBPA inh, Shiga inhibitor, CHX counter, LmPK inhibitor)
O=[N+]([O-])c1ccc2nc(-c3ccccc3[N+](=O)[O-])[nH]c2c1	CHX counter 26.3
Cc1cccc(/C=C(\C(=O)C(=O)O)c2ccc3ccccc3n2)c1	Shiga inhibitor 61.8, CHX counter 45.8
O=C(NCc1nc(-c2ccccc2)no1)c1ccc2c(c1)OCO2	none
COc1ccccc1NC(=O)Cn1c(=O)n(-c2ccc(C)cc2)c(=O)c2ccc(C(=O)NCc3ccco3)cc21	none (no result: Giardia FBPA inh, Shiga inhibitor, CHX counter, LmPK inhibitor)
O=C(/C=C/c1c(Cl)cccc1Cl)N1CCOCC1	none (no result: Shiga inhibitor)

Bioassay records deposited in PubChem BioAssay by National Center for Advancing Translational Sciences (NCATS).
